High-throughput results (PubChem)
Hits are enriched below; roughly 1.9% of the tested compounds scored in any of these assays.
Pf gamet viab: inhibitors of late stage P. falciparum gametocyte viability; inhibition, % at 10.9 µM; P. falciparum stage V gametocytes, ATP luminescence, 24 h; AID 743093; actives 0.065% (n = 150,000);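 active = inhibition above the mean plus 3 SD of compounds within the control limits, set per campaign, cut at about 38% in these data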;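 note: 0% = DMSO wells and 100% = medium only without gametocytes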
S1P4 ag: agonists of human S1P4 receptor; O95977; S1P4-expressing cell line, agonist reporter assay; activation, % at 4.98 µM; actives 0.35% (n = 220,000); in the data active = activation above about 11%;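 note: 0% = DMSO vehicle and 100% = reference agonist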
Target sequence (O95977 whole entry, looked up): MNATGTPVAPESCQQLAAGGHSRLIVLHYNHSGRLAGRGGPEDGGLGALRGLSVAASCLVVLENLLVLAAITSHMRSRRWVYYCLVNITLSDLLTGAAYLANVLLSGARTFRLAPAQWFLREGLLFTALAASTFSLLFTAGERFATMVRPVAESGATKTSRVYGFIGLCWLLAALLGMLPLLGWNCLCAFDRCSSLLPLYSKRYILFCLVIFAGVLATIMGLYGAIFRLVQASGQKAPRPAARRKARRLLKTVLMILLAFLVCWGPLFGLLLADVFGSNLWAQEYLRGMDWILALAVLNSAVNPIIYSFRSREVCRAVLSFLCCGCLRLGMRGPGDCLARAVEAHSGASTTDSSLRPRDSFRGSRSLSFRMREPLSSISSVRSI
S1P3 antag: S1P3 (human) receptor antagonism; Q99500; CHO S1P3 NFAT-BLA reporter, FRET fluorescence, antagonist mode; inhibition, % at 4.98 µM; actives 0.27% (n = 170,000); AID 485;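 active = inhibition above the plate cutoff, the mean inhibition of test wells on that plate plus 3 SD, cut at about 28% in these data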;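 note: cells challenged with S1P at its EC80 of 0.8 µM; blue over green emission ratio from cleaved BLA substrate after 4 h stimulation; 0% = S1P-stimulated wells and 100% = unstimulated DMSO-only wells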
EP2 modulator: modulators of human EP2 prostaglandin E2 receptor | P43116 | EP2-expressing cells, cAMP HTRF FRET, PGE2 co-stimulation | induction, % at 25 µM | actives 0.83% (n = 260,000);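 active = compounds whose cAMP rise, as percent of the full-agonist control response, exceeds 60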;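 note: rat C6 glioma line stably carrying human EP2 under a CMV promoter; the protocol text gives 20 µM as final concentration; 100% = response of wells given 1 µM PGE2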
EP2 antag: blocks the human prostaglandin E2 receptor EP2 | P43116 | C6 glioma cells expressing human EP2, cAMP TR-FRET; cells stimulated with saturating PGE2 | inhibition, % at 25 µM | actives 0.52% (n = 260,000);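 active = percent inhibition above 40 after rounding to a whole number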;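 note: rat C6 glioma host cells with rolipram phosphodiesterase inhibitor present; the protocol text gives 20 µM as final concentration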
S1P4 antag: antagonists of human S1P4 receptor. S1P4-expressing cells, antagonist mode, reporter read-out. inhibition, % at 4.98 µM. actives 0.26% (n = 220,000). AID 1510; in the data active = inhibition above about 29%;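 note: 0% = wells stimulated with agonist and 100% = vehicle wells without agonist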
* hit, by the source's call; x = no result shown; ! = repeats disagree.

SMILES	Pf gamet viab	S1P4 ag	S1P3 antag	EP2 modulator	EP2 antag	S1P4 antag
CCCCNC(=O)c1cccc2c(=O)c(C)c(-c3ccccc3)oc12	-11	0	-10	-2	7	-16
Nc1ccccc1Sc1ccccc1[N+](=O)[O-]	-8	3	-6	61*	11	-1
COc1ccc(-c2nc3ccccc3nc2-c2ccc(OC)cc2)cc1	15	x	x	x	x	x
CCc1cc2cc3c(cc2nc1SCC(=O)Nc1ccc(OC)cc1)OCO3	x	x	x	8	20	x
CC(=O)c1ccc(NC(=O)c2ccccc2Sc2ncnc3sc(C)c(C)c23)cc1	x	0	-2	10	10	11
S=c1nc(-c2cc(Cl)ccc2Cl)[nH][nH]1	1	0	-1	58	41*	-10
COc1ccc(-c2nnc3n2N=C(c2ccccc2)CS3)cc1OC	x	x	35	x	x	x
O=C(CSc1nnc(CCCO)n1-c1ccccc1)Nc1nccs1	x	0	-5	27	10	-12
CC[n+]1c(/C=C2\Sc3ccccc3N2C)ccc2cccc(C)c21	21	-1	25	-28	107*	-19
CCN(CC(=O)NC1CCS(=O)(=O)C1)c1nc(-c2ccccc2)nc2ccccc12 (stereo not drawn)	8	-1	94*	12	11	-8
c1ccc(C[n+]2cccc(-c3cc4ccccc4[nH]3)c2)cc1	x	x	x	-32	59*	x
CCn1c2cc(C)oc2c2cnn(CC(=O)NC(C)C)c(=O)c21	x	x	x	-80	x	x
COc1cc(/C=N/Nc2ccccc2)ccc1OC(=O)c1cccs1	-17	-1	-8	-5	6	3
O=S(=O)(c1ccccc1)N1c2cc(Cl)ccc2Oc2nc3ccccc3nc21	11	2	x	61*	8	-15
COc1ccc(NC(=O)N(C2CCCCC2)C(C)c2ccco2)c(OC)c1 (stereo not drawn)	x	1	-23	61*	7	-11
Nc1nc(-c2cccc([N+](=O)[O-])c2)cc(-c2cc(-c3cccc([N+](=O)[O-])c3)nc(N)n2)n1	x	x	x	8	44*	x
CCC(c1nnnn1C1CCCCC1)N(Cc1ccco1)Cc1cc2c(C)ccc(C)c2[nH]c1=O (stereo not drawn)	x	x	x	76*	13	x
CCOC(=O)C(C)Sc1nc(-c2ccccc2)ccc1C#N (stereo not drawn)	x	x	x	62*	6	x
COc1ccccc1CC(=O)N1CCC[C@H]1Cn1nc(-c2ccc3c(c2)OCO3)ccc1=O	x	x	x	-46	x	x
Nc1nc2c(Cl)c(Cl)ccc2s1	x	x	x	-84	61*	x
CCOC(=O)c1c(-c2ccc(C)cc2)csc1NC(=O)COC	x	x	x	82*	2	x
Nc1ccc(-c2nc3ccc(-c4nc5ccccc5o4)cc3[nH]2)cc1	1	1	19	-37	73*	-5
CCc1nnc(NS(=O)(=O)c2ccc(NC(=S)NC(=O)c3ccc(Br)cc3)cc2)s1	19	1	-2	-79	59*	-13
COc1cccc2sc(Nc3nc(-c4ccncc4)cs3)nc12	50*	2	-7	-14	1	5
N#Cc1c(-c2ccc3c(c2)OCO3)cc(-c2ccccc2)nc1N	x	x	x	66*	15	x
SMILES	Pf gamet viab	S1P4 ag	S1P3 antag	EP2 modulator	EP2 antag	S1P4 antag
O=C(NCc1ccc(-c2nc3ccccc3s2)cc1)c1ccc(Br)o1	x	0	-3	-14	3	-20
Cc1noc(C)c1CSc1nnc2n(-c3ccccc3)c(=O)c3ccccc3n12	0	x	-18	x	x	x
COc1cc2oc(=O)c(Br)c(C)c2c(OC)c1OC	-21	-2	6	44	44*	8
CN1CCc2c(sc3c2C(=O)NC(c2ccco2)N3)C1 (stereo not drawn)	-2	4	-4	-8	0	-19
CCOCCCNC(=O)Cn1nc(CC)n2c(cc3sccc32)c1=O	x	x	x	-25	x	x
CCOC(=O)c1c(NC(=O)CNCC(O)CO)sc(C)c1C (stereo not drawn)	x	2	-12	7	22	-30
CCOC(=O)CSc1nc2cc3c(cc2cc1C)OCO3	39*	1	2	58	7	-18
COc1ccc(N2CC(C(=O)Nc3ccc(C)cc3C)CC2=O)cc1 (stereo not drawn)	x	x	x	-13	18	x
COc1cc(Cc2cnc(N)nc2N)cc(OC)c1OC	x	18*!	-17	4	10	12
CCCn1c(=O)c(C(=O)NNC(C)=O)c(O)c2ccccc21	x	x	x	3	10	x
Cc1cc(C(C)(C)C)oc1C(=O)NCCCNC(=O)c1oc(C(C)(C)C)cc1C	x	2	x	61*!	7	-9
COc1ccc(-c2nnn(C3CCN(C(=O)CCc4cc(Cl)no4)CC3)n2)cc1	x	x	x	-49	x	x
